Test results reported in PubChem BioAssay.
Values joined by “and” are separate entries in the source; they are usually repeats but may differ in a detail not shown here. Identical values can stand only once. Active and inactive are the calls of the source. How the calls were made is not given here.

Each compound was assayed on Aerobactin synthetase IucA (Klebsiella pneumoniae hvKP1) (assay: IucA enzyme inhibition, primary screen, biochemical, Spectrum library (AID 1346200;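 further: 100% = wells without compound and 0% = wells lacking enzyme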)). Details: malachite green pyrophosphate, A620, at 8 µM, hits give low values.

Structure (SMILES)	activity remaining
Cc1cc2nc3c(=O)[nH]c(=O)nc-3n(CC(O)C(O)C(O)CO)c2cc1C (stereo unspecified)	106% (inactive)
CC1=C(/C=C/C(C)=C/C=C/C(C)=C/C=C/C=C(C)/C=C/C=C(C)/C=C/C2=C(C)C(=O)C(O)CC2(C)C)C(C)(C)CC(O)C1=O (stereo unspecified)	109% (inactive)
C[C@H]1[C@H]2CCC3C4CC=C5C[C@@H](N(C)C)CC[C@]5(C)C4CC[C@@]32CN1C (stereo partly specified)	119% (inactive)
CC(C)[C@H](N)C(=O)OCCOCn1cnc2c(=O)[nH]c(N)nc21	122% (inactive)
CC(=O)OC(C)(C)[C@@H]1Cc2cc3ccc(=O)oc3cc2O1	95.5% (inactive)
N[C@@H](Cc1cc(I)c(Oc2cc(I)c(O)c(I)c2)c(I)c1)C(=O)O	117% (inactive)
O=C(O)c1nc2cc(Cl)c(Cl)cc2[nH]c1=O	92.7% (inactive)
Cc1cccc(CN2CCN(C(c3ccccc3)c3ccc(Cl)cc3)CC2)c1 (stereo unspecified)	95.5% (inactive)
Cc1onc(-c2ccccc2)c1C(=O)NC1C(=O)N2[C@@H]1SC(C)(C)[C@@H]2C(=O)O (stereo partly specified)	106% (inactive)
CCN(CC)CCOC(=O)C(c1ccccc1)C1CCCCC1 (stereo unspecified)	111% (inactive)
OCC(O)CN1CCN(c2ccccc2)CC1 (stereo unspecified)	107% (inactive)
CC1CC[C@@]2(OC1)O[C@H]1CC3C4CC[C@@H]5C[C@@H](O)CC[C@]5(C)C4CC[C@]3(C)[C@H]1[C@@H]2C (stereo partly specified)	111% (inactive)
OC[C@H]1O[C@@H](O[C@@H]2[C@@H](CO)O[C@](O)(CO)[C@H]2O)[C@H](O)[C@@H](O)[C@H]1O	121% (inactive)
O=c1cc(-c2ccccc2)oc2cc(O)cc(O)c12	118% (inactive) and 119% (inactive)
CCC(CCC(C)C1CCC2C3CC=C4C[C@@H](OC(C)=O)CC[C@]4(C)C3CC[C@]12C)C(C)C (stereo partly specified)	114% (inactive)
CC(=O)OCC(CCn1cnc2cnc(N)nc21)COC(C)=O	121% (inactive)
C=C1C(=O)[C@]23[C@H](O)[C@H]1CC[C@H]2[C@@]12COC3(O)[C@H](O)[C@@H]1C(C)(C)CC[C@@H]2O	98.4% (inactive)
CC(C)[C@@H]1CC[C@@H](C)C[C@H]1O	95.9% (inactive)

Structure (SMILES)	activity remaining
CC(=O)O[C@H]1CC[C@]2(C)C3=CC(=O)[C@@]4(C)C(C[C@@H]5OC6(OCC(C)CC6Br)[C@@H](C)[C@@H]54)C3CC[C@H]2C1 (stereo partly specified)	117% (inactive)
COc1cc(OC)c2ccc(=O)oc2c1	112% (inactive)
CC1(C)C2CC[C@]3(C)C(C(=O)C=C4[C@@H]5C[C@@](C)(C(=O)O)CC[C@]5(C)CC[C@]43C)[C@@]2(C)CC[C@@H]1OC(=O)CCC(=O)O (stereo partly specified)	120% (inactive)
COc1ccc(-c2cc(=O)c3c(OC)c(OC)c(OC)c(OC)c3o2)cc1OC	122% (inactive)
CCCCC(=O)O[C@H]1CCC2C3CCc4cc(O)ccc4C3CC[C@@]21C (stereo partly specified)	97.5% (inactive)
CC1(C)O[C@@H]2CC3C4C[C@H](F)C5=CC(=O)C=C[C@]5(C)[C@@]4(F)[C@@H](O)C[C@]3(C)[C@]2(C(=O)CO)O1 (stereo partly specified)	99.1% (inactive)
CN(C)CCN(Cc1ccccc1)c1ccccn1	109% (inactive)
COc1ccc([C@@H]2CC(=O)c3c(O)cc(O)cc3O2)cc1O	115% (inactive)
CC(Cc1cccc(C(F)(F)F)c1)NCCOC(=O)c1ccccc1 (stereo unspecified)	98.2% (inactive)
CCOC(=O)CCC(=O)O[C@H]1[C@H](O[C@@H]2[C@@H](C)[C@H](O[C@H]3C[C@@](C)(OC)[C@@H](O)[C@H](C)O3)[C@@H](C)C(=O)O[C@H](CC)[C@@](C)(O)[C@H](O)[C@@H](C)C(=O)[C@H](C)C[C@@]2(C)O)O[C@H](C)C[C@@H]1N(C)C	113% (inactive)
O=C1C=CC2=C3c4cc(O)c(O)cc4CC3(O)COC2=C1O (stereo unspecified)	94.5% (inactive)
Cc1onc(-c2ccccc2Cl)c1C(=O)N[C@@H]1C(=O)N2[C@@H]1SC(C)(C)[C@@H]2C(=O)O	96.2% (inactive)
Oc1c(I)cc(I)c2cccnc12	102% (inactive)
CC12CCC3C(=CCc4cc(O)ccc43)C1CCC2=O (stereo unspecified)	108% (inactive)
COc1ccc2cc(CCC(C)=O)ccc2c1	99.8% (inactive)
O=c1[nH]c2cc(Cl)c(Cl)cc2[nH]c1=O	121% (inactive)
O=C1C[C@@H](c2ccc(O)cc2)Oc2cc(O)cc(O)c21	95.7% (inactive)
COC(=O)CCC(C)C1CCC2C3CC[C@@H]4C[C@H](O)CC[C@]4(C)C3C[C@H](O)[C@]12C (stereo partly specified)	120% (inactive)
